The values below come from PubChem BioAssay (EPA / NIEHS).

In test [1] the test system is DIO3 (gene 1735). As to the kind of experiment: CCTE_GLTED_hDIO3: CCTE's human Deiodinase 3 (DIO3) Inhibition Assay, Great Lakes Toxicology and Ecology Division (GLTED) Lab (AID 2284055; active means hit-call score of the fitted dose curve at least 0.9, where 1 is the maximum;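 on AC50: potency is for inhibition seen as loss of released iodide signal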). A digest of the protocol:
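Cell-free assay with human DIO3 enzyme produced by adenovirus expression; enzyme incubated with test chemical for 3 hours. Liberated iodide then measured by Sandell-Kolthoff absorbance; loss of signal versus DMSO baseline indicates inhibition, run in triplicate.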

Test [2] in a line: CCTE_Shafer_MEA_acute_AB: CCTE's Alamar Blue Assay for Cytotoxicity in the Neural Acute Assay, Shafer Lab (AID 2284069; active means hit-call score of the fitted dose curve at least 0.9, where 1 is the maximum;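 further: active compounds lower the viability signal compared with DMSO wells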). A digest of the protocol:
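Primary rat cortical neurons on MEA plates, exposed acutely after baseline recording on day 13 or 15 post-plating. Viability by CellTiter Blue resazurin reduction (1:6 reagent dilution), fluorescence 544/590 nm; loss of signal versus DMSO.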

Test [3] is described as follows: CCTE_Shafer_MEA_acute_LDH: CCTE's Lactate Dehydrogenase Assay for Cytotoxicity in the Neural Acute Assay, Shafer Lab (AID 2284086; active means hit-call score of the fitted dose curve at least 0.9, where 1 is the maximum;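 further: active means LDH release rises above DMSO vehicle level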). The essentials:
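Primary rat cortical neurons on 48-well MEA plates, treated on day 13 or 15 post-plating. After the 40-min recording with compound, medium LDH release was read by absorbance at 490 nm. Gain of signal was fitted against DMSO negative control.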

Test [4] can be described thus: CCTE_Shafer_MEA_dev_LDH: CCTE's Lactate Dehydrogenase Assay for Cytotoxicity in the Neural Network Formation Assay, Shafer Lab (AID 2284068; active means hit-call score of the fitted dose curve at least 0.9, where 1 is the maximum;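 further: exposure for twelve days from plating with re-dosing on DIV 5 and 9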). The essentials: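 Primary rat cortical neurons were plated on PEI/laminin MEA plates and exposed from day 0 for twelve days, with compound renewed at DIV 5 and 9. Cytotoxicity was determined by spectrophotometric LDH assay relative to DMSO.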

Test [5] can be described thus: CCTE_Shafer_MEA_dev_AB: CCTE's Alamar Blue Assay for Cytotoxicity in the Neural Network Formation Assay, Shafer Lab (AID 2284083; active means hit-call score of the fitted dose curve at least 0.9, where 1 is the maximum;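 further: twelve days of exposure from plating with re-dosing on DIV 5 and 9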). The essentials: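 Primary rat cortical neurons on PEI-coated 48-well MEA plates, 1.5 x 10^5 cells/well in laminin drop; compound exposure from day 0 of plating for twelve days, renewed at medium changes on DIV 5 and 9. Viability read as resazurin reduction by fluorescence, relative to DMSO.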
(In general: The colour change of resazurin is a common sign of viable cells or microbes.)

The nature of test [6]: CCTE_Shafer_MEA_dev_mutual_information_norm: CCTE's Neural Network Formation Assay for Mutual Information Normalization, Shafer Lab (AID 2284091).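 On AC50: mutual information between electrodes summarised as area under curve across four recording days; potency is for a decrease in mutual information relative to DMSO.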 The essentials: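 Developing rat cortical networks on 16-electrode MEA wells are treated throughout formation (DIV 0–12). Shared electrode information is recorded four times, converted to area-under-curve, and fitted for decreases against DMSO vehicle.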

A short description of test [7]: CCTE_Shafer_MEA_dev_correlation_coefficient_mean: CCTE's Neural Network Formation Assay for Mean Correlation Coefficient, Shafer Lab (AID 2284093).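 On AC50: well mean pairwise spike train correlation integrated as AUC over recording days 5 to 12; potency fitted for loss of correlation relative to DMSO vehicle wells.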 The essentials:
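Spontaneous activity recorded on days 5, 7, 9 and 12 post-plating; pairwise spike correlations are averaged across active electrodes and collapsed to an area-under-curve. Rat cortical cultures are dosed from plating through 12 days, with compound renewed at media changes.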

Test [8] is described as follows: UKN2_HCS_IMR90_neural_migration: University of Konstanz (UKN) Leist Lab Neural Crest Cell Migration Assay in human induced IMR90 Pluripotent Stem Cells (UKN2) (AID 2284204). As to conditions: actives raise or lower the signal. A digest of the protocol: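 Migration of human IMR90-derived neural crest cells into a stopper-defined gap is imaged after 24 h chemical treatment. Activity is fitted bidirectionally relative to DMSO.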

The nature of test [9]: UKN4_HCS_LUHMES_neurite_outgrowth: University of Konstanz (UKN) Leist Lab Neurite Outgrowth Assay in human LUHMES cells (UKN4) (AID 2284206). Conditions: actives raise or lower the signal. A digest of the protocol: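 LUHMES neuronal precursors differentiated 2 days, replated without cAMP/GDNF, then exposed to chemicals for 24 h. Neurite area imaged by high-content microscopy after calcein-AM staining; Hoechst H-33342 marks viability. Bidirectional fit versus DMSO.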

The nature of test [10]: IUF_NPC1b_proliferation_BrdU_72hr: Leibniz Research Institute for Environmental Medicine (IUF) 72-hour Neural Progenitor Cell Bromodeoxyuridine (BrdU) Proliferation Assay (NPC1b) (AID 2284207). The essentials: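 Proliferation of primary human neural progenitor cells: 72 h compound treatment at 37C, 5% CO2, pH 7.2-7.6, in EGF/FGF-containing medium. Readout is BrdU uptake (last 16 h) by chemiluminescent ELISA, normalised to DMSO.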

Test [11] is described as follows: IUF_NPC1a_proliferation_area_72hr: Leibniz Research Institute for Environmental Medicine (IUF) 72-hour Neural Progenitor Cell Proliferation Area Assay (NPC1a) (AID 2284208). The essentials:
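Measured in 3D suspension: each well held one primary hNPC sphere grown with EGF and FGF at pH 7.2-7.6. Compound stayed on for 72 h, then area was imaged; spheres lacking growth factors defined reduced proliferation.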

A short description of test [12]: IUF_NPC1_viability_72hr: Viability Assessment at 72 hours in the Leibniz Research Institute for Environmental Medicine (IUF) Neural Progenitor Cell Proliferation Assay (NPC1) (AID 2284209). A digest of the protocol: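 Human fetal-cortex neural progenitor spheres (0.25–0.35 mm, one per well) grown in EGF/FGF proliferation medium at 37C, pH 7.2-7.6, exposed 72 h without renewal; viability read as alamar blue resazurin-to-resorufin fluorescence relative to DMSO.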

Test [13] can be described thus: CCTE_Mundy_HCI_Cortical_Synap_Neur_Matur_NeuriteSpotCountPerNeuriteLength: CCTE's Synaptogenesis and Neurite Maturation Assay in rat cortical cells for Neurite Spot Count per Neurite Length, Mundy Lab (AID 2284210). The essentials:
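Primary rat cortical neurons, compound exposure DIV 7–12, 288.33 h endpoint. Hoechst, anti-MAP2 and anti-synaptophysin labelling; neurite-associated puncta per neurite length scored by automated imaging relative to DMSO controls.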

A short description of test [14]: CCTE_Mundy_HCI_Cortical_Synap_Neur_Matur_BPCount: CCTE's Synaptogenesis and Neurite Maturation Assay in rat cortical cells for Branch Point Count, Mundy Lab (AID 2284211). A digest of the protocol: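 Branch point number is quantified by automated imaging of fluorescently labelled neurites and synapses in rat primary cortical neurons exposed from DIV 7 to DIV 12. Activity is analysed relative to DMSO negative control.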

The nature of test [15]: CCTE_Mundy_HCI_Cortical_NOG_NeuriteCount: CCTE's Neurite Outgrowth Assay in rat cortical cells for Neurite Count, Mundy Lab (AID 2284212).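 Further: cells fixed about two days after chemical exposure began.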 A digest of the protocol:
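Neurite number per cell from high-content imaging of betaIII-tubulin immunostaining, with Hoechst nuclear counterstain.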

A short description of test [16]: CCTE_Mundy_HCI_Cortical_NOG_NeuriteLength: CCTE's Neurite Outgrowth Assay in rat cortical cells for Neurite Length, Mundy Lab (AID 2284213).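 Further: neurites imaged about 48 to 50 h after chemical exposure began.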 A digest of the protocol:
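Neurite length was read by high-content imaging of βIII-tubulin-labelled neurites in rat primary cortical cultures. Activity was fitted relative to DMSO.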

Test [17] in a line: CCTE_Mundy_HCI_Cortical_Synap_Neur_Matur_NeuriteLength: CCTE's Synaptogenesis and Neurite Maturation Assay in rat cortical cells for Neurite Length, Mundy Lab (AID 2284214). A digest of the protocol: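 Rat primary cortical cells were plated, treated with AraC at DIV 5 to arrest glial growth, then chemical-dosed with media change at DIV 7 through DIV 12. Fixed cells stained for MAP2, synaptophysin and Hoechst; neurite length quantified by high-content imaging.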

A short description of test [18]: CCTE_Mundy_HCI_Cortical_Synap_Neur_Matur_NeuriteSpotCountPerNeuron: CCTE's Synaptogenesis and Neurite Maturation Assay in rat cortical cells for Neurite Spot Count per Neuron Count, Mundy Lab (AID 2284215). The essentials: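 Developing rat cortical neurons, with glia suppressed by AraC, are exposed to chemicals from DIV 7 to DIV 12. Automated fluorescence imaging of MAP2-labelled neurites and synaptophysin puncta yields a count per neuron, normalised against DMSO wells.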

Where “and” joins values, the source holds several entries; their conditions need not be identical. Equal entries are not always repeated. Inconclusive results are not listed. Calls of active or inactive are those of the source. How the source made its calls, unless noted: active means hit-call score of the fitted dose curve at least 0.9, where 1 is the maximum; inactive means score below 0.9.

By AC50 is commonly meant the concentration at which the activity in the assay is half-maximal. In the case of `Cc1oc(-c2ccccc2)nc1CCOc1ccc(C[C@H](Nc2ccccc2C(=O)c2ccccc2)C(=O)O)cc1`, in test [1], the AC50 is 67.5 µM (active).
For `NC(=O)N(O)[C@@H]1C=C[C@H](Oc2cccc(Oc3ccc(F)cc3)c2)C1`, the AC50 in test [1] was 30.5 µM (active). The compound was called inactive in test [2] and in [3].
Take `CC#C[C@]1(O)CC[C@H]2[C@@H]3CCC4=CC(=O)CCC4=C3[C@@H](c3ccc(N(C)C)cc3)C[C@@]21C`: the AC50 is 16.4 µM (active) and 25.1 µM (active) in test [4]; 16.5 µM (active) and 25.4 µM (active) in test [5]; 1.07 µM (active) and 11.7 µM (active) in [6]; 6.26 µM (active) and 22.2 µM (active) in [7]; 9.67 µM (active) and 5.64 µM (active) in [8]; 10 µM (active) in test [9]. The AC50 in [10] is 5 µM (active); in test [13], 25.7 µM (active); in test [14], 18.4 µM (active) and 27.4 µM (active); in test [15] it was 62 µM (active) and 24.4 µM (active); in [16], 50 µM (active) and 23.6 µM (active); in test [17] it was 15.9 µM (active) and 27.7 µM (active). Also, the AC50 in test [18] was 13.3 µM (active) and 25.5 µM (active). In addition, the outcome in test [2], in [3], in test [11] and in [12] was inactive.
Take `c1ccc2cc3c(ccc4ccccc43)cc2c1`: the AC50 in test [1] was 65.8 µM (active). The compound was called inactive in [4], in test [5], in [6] and in [7].
For `CC(=O)NC1(c2cccc(F)c2)CCN(CC[C@@]2(c3ccc(Cl)c(Cl)c3)CN(c3ccccc3)C(=O)CO2)CC1`, the compound was called inactive in [1], in [2] and in [3].
For the compound `CCCCCCCCCCCCc1ccccc1S(=O)(=O)O`, the AC50 in test [1] was 40 µM (active). Also, the call in test [2] and in test [3] was inactive.
